Assay [1] can be described thus: Tanguay_ZF_120hpf_PFIN_legacy: (Legacy) Oregon State University Tanguay Lab 120 Hour Post-fertilization zebrafish Assay for Pectoral Fin Malformation (AID 2283648).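 Note: each larva judged yes or no for fin defect by brightfield with dead larvae skipped.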 The method, boiled down:
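Tropical 5D wild-type embryos, dechorionated with pronase at 4 hpf, were placed singly in wells at 6 hpf and statically exposed until 120 hpf at 28C, sealed and dark, with 0.64% (vol/vol) final DMSO; pectoral fin malformation scored present/absent.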

A short description of assay [2]: Tanguay_ZF_120hpf_PIG_legacy: (Legacy) Oregon State University Tanguay Lab 120 Hour Post-fertilization zebrafish Assay for Pigmentation Malformation (AID 2283650). The method, boiled down: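 Tropical 5D wild-type zebrafish embryos, dechorionated with pronase at 4 hpf, were exposed singly from 6 hpf to 120 hpf statically at 28C in sealed, dark plates with 0.64% DMSO; pigmentation scored present/absent by brightfield microscopy, fitted against DMSO.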

The nature of assay [3]: Tanguay_ZF_120hpf_CIRC_legacy: (Legacy) Oregon State University Tanguay Lab 120 Hour Post-fertilization zebrafish Assay for Circulatory Malformation (AID 2283651). The gist of the method: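 Dechorionated wild-type 5D zebrafish embryos, one per well, statically exposed from 6 to 120 hpf at 28C with 0.64% DMSO; circulatory malformation scored present/absent by brightfield microscopy at 120 hpf, dead embryos excluded.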

The nature of assay [4]: Tanguay_ZF_120hpf_TRUN_legacy: (Legacy) Oregon State University Tanguay Lab 120 Hour Post-fertilization zebrafish Assay for Truncated Body (AID 2283655). The gist of the method: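 Dechorionated Tropical 5D wild-type embryos placed singly from 6 hpf and statically exposed to 120 hpf at 28C, final DMSO 0.64%. Truncated body scored as present/absent by brightfield; not scored in dead embryos.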

Read-out in assay [5]: ABC Transporter (ABCB1), ABCB1 (gene 5243)
The assay is described as follows: CLD_ABCB1_6hr: CellzDirect (CLD) Gene Expression Assay for ABC Transporter (ABCB1) at 6 hours (AID 2283659).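 Note: hits raise ABCB1 transcript above the DMSO vehicle baseline.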 The method, boiled down: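 Primary human hepatocytes (two donor preparations) dosed daily for two days with chemicals at multiple concentrations, 0.2% DMSO vehicle; harvested 6 h post-dose. ABCB1 mRNA induction quantified by qNPA chemiluminescence; gain-of-signal fitted versus DMSO.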

Read-out in assay [6]: xenobiotic metabolism (CYP1A1), CYP1A1 (gene 1543)
The assay is described as follows: CLD_CYP1A1_6hr: CellzDirect (CLD) Gene Expression Assay for xenobiotic metabolism (CYP1A1) at 6 hours (AID 2283661).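 For AC50: potency for transcript induction above DMSO vehicle baseline.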 The gist of the method: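 Primary human hepatocytes from two donors, compound versus 0.2% DMSO vehicle. CYP1A1 mRNA measured 6 h after dosing by quantitative nuclease protection assay with chemiluminescent read-out; induction fitted relative to DMSO, cytotoxicity flagged by microscopy.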

Assay [7] can be described thus: Tanguay_ZF_120hpf_TR_legacy: (Legacy) Oregon State University Tanguay Lab 120 Hour Post-fertilization zebrafish Assay for Touch Response (AID 2283667). The gist of the method: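 Tropical 5D wild-type zebrafish embryos were exposed statically in sealed, foil-covered plates at 28C until 120 hpf, with 0.64% (vol/vol) final DMSO. Touch response was scored as present or absent; embryos that died were not scored.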

Read-out in assay [8]: sulfotransferase (SULT2A), SULT2A1 (gene 6822)
Kind of assay: CLD_SULT2A_6hr: CellzDirect (CLD) Gene Expression Assay for sulfotransferase (SULT2A) at 6 hours (AID 2283669).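 Note: hits raise transcript level above the DMSO vehicle baseline.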 The gist of the method:
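Primary human hepatocytes from two donor preparations were dosed daily with chemicals or 0.2% DMSO and harvested at 6 h. Transcript induction read by qNPA chemiluminescence, fitted for gain of signal relative to DMSO; morphology-based cytotoxicity annotated.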

Read-out in assay [9]: glucuronosyltransferase (UGT1A1), UGT1A1 (gene 54658)
The assay is described as follows: CLD_UGT1A1_6hr: CellzDirect (CLD) Gene Expression Assay for glucuronosyltransferase (UGT1A1) at 6 hours (AID 2283672). The gist of the method: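 Primary human hepatocytes from two donor preparations, dosed with fresh solutions in 0.2% DMSO, harvested at 6 h. UGT1A1 mRNA measured by qNPA chemiluminescence; induction fitted upward versus DMSO.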

Assay [10] is described as follows: CLD_ACTIN_24hr: CellzDirect (CLD) Gene Expression Assay for Baseline Control (Actin) at 24 hours (AID 2283670). The method, boiled down: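 Primary human hepatocytes dosed over multiple concentrations with 0.2% DMSO vehicle; actin mRNA measured at 24 h by qNPA chemiluminescence. Background control endpoint, fitted as gain of signal versus DMSO.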
Assay [11] can be described thus: Tanguay_ZF_120hpf_CFIN_legacy: (Legacy) Oregon State University Tanguay Lab 120 Hour Post-fertilization zebrafish Assay for Caudal Fin Malformation (AID 2283649). The gist of the method: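 Dechorionated Tropical 5D wild-type embryos, one per well from 6 hpf, static exposure to 120 hpf at 28C in 0.64% DMSO. Caudal fin malformation scored by brightfield as present/absent; not scored in dead embryos.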

The nature of assay [12]: Tanguay_ZF_120hpf_NC_legacy: (Legacy) Oregon State University Tanguay Lab 120 Hour Post-fertilization zebrafish Assay for Notochord and Tail Malformation (AID 2283656). The gist of the method:
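Dechorionated Tropical 5D wild-type zebrafish embryos, one per well from 6 hpf, statically exposed to 120 hpf at 28C in 0.64% DMSO final. Notochord distortion scored present/absent by brightfield; dead embryos excluded.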

Assay [13] relates to Thyroperoxidase (TPO), gene 54314. The assay is described as follows: CCTE_Simmons_AUR_rTPO: CCTE's Amplex UltraRed Assay for Thyroperoxidase (TPO) Inhibition, Simmons Lab (AID 2283662).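 Note: potency for loss of signal meaning inhibition of peroxidase activity.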 The method, boiled down:
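Rat thyroid microsomal TPO + 25 uM AUR in 200 mM K phosphate; cpd 5 nM–87.5 uM [final], 8 conc, 0.5% DMSO; 300 uM H2O2 starts rxn; 37C dark 30 min; endpoint FI 544/590 nm; n=3.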

The nature of assay [14]: CCTE_Simmons_CellTiterGLO_HEK293T: Viability Assessment in CCTE's Assays for Thyroperoxidase (TPO) Inhibition, Simmons Lab (AID 2283665). The gist of the method:
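HEK293T cells in DMEM with 1% FBS, dosed 24 h at 37C with 8 concentrations, 5 nM–87.5 uM final, 0.5% DMSO. ATP measured by CellTiter Glo luminescence; loss of signal vs DMSO, three biological replicates.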

Read-out in assay [15]: kallikrein-3 (KLK3), KLK3 (gene 354)
Kind of assay: LTEA_HepaRG_KLK3: Life Technologies and Expression Analysis (LTEA) Assay for kallikrein-3 (KLK3) using HepaRG (AID 2283652; active = hit-call score of the fitted dose curve at least 0.9, where 1 is the maximum; inactive = score below 0.9). The settings on record: mRNA level, 48 h; actives raise or lower the signal. The gist of the method:
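Differentiated human HepaRG cells in serum-free induction medium exposed 48 h in duplicate, eight-point half-log series from 100 uM in 0.5% DMSO. KLK3 mRNA by qRT-PCR, normalised to ACTB, GAPDH, POLR2A; bidirectional fit versus DMSO.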

Read-out in assay [16]: solute carrier (SLC10A1), SLC10A1 (gene 6554)
Kind of assay: LTEA_HepaRG_SLC10A1: Life Technologies and Expression Analysis (LTEA) Assay for solute carrier (SLC10A1) using HepaRG (AID 2283657; active = hit-call score of the fitted dose curve at least 0.9, where 1 is the maximum; inactive = score below 0.9). The settings on record: mRNA level, 48 h; actives raise or lower the signal. The method, boiled down:
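Differentiated HepaRG cells were plated 48 h, then exposed in serum-free induction medium for 48 h to 8 concentrations (top 100 uM, half-log steps, 0.5% DMSO). SLC10A1 mRNA was quantified by qRT-PCR normalized to ACTB, GAPDH, POLR2A; bidirectional fit versus DMSO.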

Read-out in assay [17]: matrix metalloproteinase-1 (MMP1), MMP1 (gene 4312)
The assay is described as follows: LTEA_HepaRG_MMP1: Life Technologies and Expression Analysis (LTEA) Assay for matrix metalloproteinase-1 (MMP1) using HepaRG (AID 2283658; active = hit-call score of the fitted dose curve at least 0.9, where 1 is the maximum; inactive = score below 0.9). The settings on record: mRNA level, 48 h; actives raise or lower the signal. The method, boiled down:
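Differentiated human HepaRG cells, 48 h post-plating in serum-free induction medium, were exposed 48 h to eight half-log concentrations topping at 100 uM in 0.5% DMSO, duplicate. MMP1 mRNA measured by Fluidigm TaqMan qRT-PCR, normalized to ACTB, GAPDH, POLR2A; bidirectional fits versus DMSO.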

Read-out in assay [18]: Cytochrome P450 (CYP24A1_1), CYP24A1 (gene 1591)
Kind of assay: LTEA_HepaRG_CYP24A1_1: Life Technologies and Expression Analysis (LTEA) Assay for Cytochrome P450 (CYP24A1_1) using HepaRG (AID 2283671; active = hit-call score of the fitted dose curve at least 0.9, where 1 is the maximum; inactive = score below 0.9). Particulars: mRNA level, 48 h; actives raise or lower the signal. The gist of the method: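 HepaRG, 48 h exposure, 8-pt half-log series from 100 uM in 0.5% DMSO, duplicates. Readout: TaqMan qRT-PCR of CYP24A1 mRNA, housekeeping-normalized (ACTB/GAPDH/POLR2A). Bidirectional curve fit vs DMSO baseline.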

The structures appear in SMILES notation. Results filed as inconclusive are left out. Calls of active or inactive are those of the source. Rule for the calls, unless noted: active = hit-call score of the fitted dose curve at least 0.9, where 1 is the maximum; inconclusive = response in the unintended direction; inactive = score below 0.9.

Take `CC(C)(C)C(O)/C(=C\c1ccc(Cl)cc1Cl)n1cncn1` (stereo not given): the AC50 was 42.5 µM (active) in assay [1] and 1.89 µM (active) in [6]. The compound was called inactive in assay [2], in assay [3], in assay [4], in [5], in [7] and in assay [8]. Moreover, the compound was called inactive in assay [9].

On to `COc1cc(OC)nc(NC(=O)NS(=O)(=O)c2cc(NC=O)ccc2C(=O)N(C)C)n1`, for which the compound was called inactive in assay [5], in assay [8] and in assay [10].

On to `COc1nn(CSP(=S)(OC)OC)c(=O)s1`, for which the result in assay [1], in [11], in [2], in [4], in assay [12] and in assay [14] was inactive. The call in assay [7] and in assay [9] was inactive. In addition, the AC50 in assay [13] is 3.7 µM (active).

For `CCC(C)(NC(=O)c1cc(Cl)c(C)c(Cl)c1)C(=O)CCl` (stereo not given), the outcome in assay [1], in assay [11], in assay [3], in assay [4], in assay [12] and in assay [5] was inactive. The call in assay [8] and in [9] was inactive. Further, the AC50 in [7] was 57.8 µM (active).

In the case of `CN1CSC(=S)N(C)C1`, the call in assay [1], in [2], in [3], in assay [15], in [4] and in assay [16] was inactive. In addition, the call in [17], in assay [5], in assay [6], in [14], in [7] and in assay [8] was inactive. Further, the compound was called inactive in assay [10], in assay [18] and in assay [9]. Also, the figures for the AC50 in [12] and in assay [13] were 6.95 µM (active) and 6.52 µM (active), respectively.

In the case of `CCC(C)(C)C(=O)OC1=C(c2ccc(Cl)cc2Cl)C(=O)OC12CCCCC2`, the compound was called inactive in assay [1], in assay [11], in [2], in assay [3], in [4] and in assay [5]. The compound was called inactive in [7] and in assay [9].

Consider `C[C@H]1[C@H](c2ccc(Cl)cc2)SC(=O)N1C(=O)NC1CCCCC1`, for which the call in assay [1], in assay [11], in [2], in assay [4], in [12] and in assay [5] was inactive. Moreover, the call in assay [6], in assay [7], in assay [8] and in assay [9] was inactive.

These data come from PubChem BioAssay (EPA / NIEHS).
